In PubChem BioAssay (NCI):
The panel holds about 83,000 compounds, 20% with a hit somewhere; the sample as a whole holds those more often.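 Single-dose data. Exposure time 48 hours. Values below 10 considered active.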 Activity calls are given as the source filed them.

Columns and labels:
Assay in all cases: NCI-60 one-dose screen, 48 h (100 = growth as untreated, 0 = no growth, -100 = all killed)
Conditions in all cases: 10 µM unless noted
SR leukemia = system: SR leukemia
RPMI-8226 leukemia = system: RPMI-8226 leukemia
OVCAR-8 ovarian = system: OVCAR-8 ovarian
OVCAR-5 ovarian = system: OVCAR-5 ovarian
OVCAR-4 ovarian = system: OVCAR-4 ovarian
SK-OV-3 ovarian = system: SK-OV-3 ovarian
IGROV1 ovarian = system: IGROV1 ovarian
OVCAR-3 ovarian = system: OVCAR-3 ovarian
HS 578T breast = system: HS 578T breast
NCI/ADR-RES ovarian = system: NCI/ADR-RES ovarian
T-47D breast = system: T-47D breast
BT-549 breast = system: BT-549 breast
SW-620 colon = system: SW-620 colon
MCF7 breast = system: MCF7 breast
HCT-116 colon = system: HCT-116 colon
HCC-2998 colon = system: HCC-2998 colon
KM12 colon = system: KM12 colon
MDA-MB-435 melanoma = system: MDA-MB-435 melanoma

Measured: growth

Nc1n[nH]c2ccc([C@@H]3Nc4cc5[nH]ncc5cc4[C@H]4C5CCC(C5)[C@@H]34)cc12 (some centres undefined)
inactive: SR leukemia 20% | OVCAR-8 ovarian 29.7% | OVCAR-5 ovarian 31.2% | OVCAR-4 ovarian 43.3% | SK-OV-3 ovarian 52.8% | IGROV1 ovarian 22.7% | HS 578T breast 32% | NCI/ADR-RES ovarian 21.6% | T-47D breast 51.9% | BT-549 breast 11.3% | SW-620 colon 21.6% | MCF7 breast 12.3% | HCC-2998 colon 18.1% | KM12 colon 15.6%
active: RPMI-8226 leukemia 5.15% | OVCAR-3 ovarian -27.6% | HCT-116 colon 8.92%

CCN(CC)CCOc1nc2c3ccc(Cl)cc3nn2c2ccccc12
inactive: OVCAR-8 ovarian 28.6% | OVCAR-5 ovarian 34% | OVCAR-4 ovarian 35.4% | SK-OV-3 ovarian 56% | IGROV1 ovarian 10.1% | OVCAR-3 ovarian 54.6% | HS 578T breast 55.2% | NCI/ADR-RES ovarian 25.3% | T-47D breast 53.4% | BT-549 breast 70.3% | SW-620 colon 19.7% | HCC-2998 colon 15.4% | KM12 colon 43.1%
active: SR leukemia 5.43% | RPMI-8226 leukemia -8.15% | MCF7 breast 2.07% | HCT-116 colon 5.87%

NS(=O)(=O)c1ccc(N/C=C/C(=O)c2cc3ccccc3oc2=O)cc1
inactive: SR leukemia 78.1% | RPMI-8226 leukemia 98.4% | OVCAR-8 ovarian 104% | OVCAR-5 ovarian 106% | OVCAR-4 ovarian 87.5% | SK-OV-3 ovarian 83.4% | IGROV1 ovarian 91.5% | OVCAR-3 ovarian 101% | HS 578T breast 92.4% | NCI/ADR-RES ovarian 97.8% | T-47D breast 89.1% | MDA-MB-435 melanoma 100% | SW-620 colon 95.5% | MCF7 breast 68.8% | HCT-116 colon 97.1% | HCC-2998 colon 109% | KM12 colon 98.2%

Cc1ncc(C(=O)Nc2ccc(CN3CCN(C)CC3)c(C(F)(F)F)c2)cc1C#Cc1cnc(N)c2cnccc12
inactive: RPMI-8226 leukemia 39.2% | OVCAR-8 ovarian 15.4% | OVCAR-5 ovarian 12.5% | OVCAR-4 ovarian 40.7% | OVCAR-3 ovarian 31.2% | NCI/ADR-RES ovarian 55.3% | BT-549 breast 14.6%
active: SR leukemia -17.8% | SK-OV-3 ovarian -30.9% | IGROV1 ovarian -31.3% | HS 578T breast -16.6% | T-47D breast 8.63% | SW-620 colon -55.3% | MCF7 breast -73.7% | HCT-116 colon -86.1% | HCC-2998 colon -1.5% | KM12 colon 9.54%

N=C(N)c1ccc(-c2ccc(-c3ccc(F)cc3)s2)s1
active: SR leukemia -32.6% | RPMI-8226 leukemia -18.6% | OVCAR-8 ovarian -54.7% | OVCAR-5 ovarian -28.8% | OVCAR-4 ovarian -23.8% | IGROV1 ovarian -27.5% | OVCAR-3 ovarian -57.8% | NCI/ADR-RES ovarian -33.3% | T-47D breast -38.2% | MDA-MB-435 melanoma -88.7% | SW-620 colon -65.2% | MCF7 breast -67% | HCT-116 colon -57.3% | HCC-2998 colon -73.3% | KM12 colon -76.1%
inactive: SK-OV-3 ovarian 80.5% | HS 578T breast 84.6%

COc1cc2cc(NCc3ccc(OC(F)F)cc3)nc(C)c2cc1OC
inactive: SR leukemia 53.1% | RPMI-8226 leukemia 42.5% | OVCAR-8 ovarian 71.3% | OVCAR-5 ovarian 56.1% | OVCAR-4 ovarian 74.2% | SK-OV-3 ovarian 57.6% | IGROV1 ovarian 48.2% | OVCAR-3 ovarian 77% | HS 578T breast 77.6% | NCI/ADR-RES ovarian 56.3% | T-47D breast 71.1% | MDA-MB-435 melanoma 68.4% | SW-620 colon 47.9% | MCF7 breast 86.1% | HCT-116 colon 37.3% | HCC-2998 colon 78.2% | KM12 colon 82.8%

O=C(c1ccc(F)c(Cl)c1)N1c2ccccc2Sc2ccccc21
active: MDA-MB-435 melanoma 8.14%
inactive: SR leukemia 34% | RPMI-8226 leukemia 52.6% | OVCAR-8 ovarian 89.9% | OVCAR-5 ovarian 87.3% | OVCAR-4 ovarian 80.1% | SK-OV-3 ovarian 89.2% | IGROV1 ovarian 71.2% | OVCAR-3 ovarian 63.2% | HS 578T breast 79.3% | NCI/ADR-RES ovarian 39.8% | T-47D breast 61% | SW-620 colon 33.9% | MCF7 breast 51.2% | HCT-116 colon 31.4% | HCC-2998 colon 62.3% | KM12 colon 39.6%

N=c1sc(Cc2cc(Cl)ccc2Cl)cn1CC(=O)c1ccccc1
inactive: SR leukemia 27.4% | RPMI-8226 leukemia 70.4% | OVCAR-8 ovarian 62.6% | OVCAR-5 ovarian 47.8% | OVCAR-4 ovarian 56.5% | SK-OV-3 ovarian 67.9% | IGROV1 ovarian 35.6% | OVCAR-3 ovarian 45.4% | HS 578T breast 59.2% | NCI/ADR-RES ovarian 36% | T-47D breast 38.3% | BT-549 breast 68.8% | SW-620 colon 21.2% | MCF7 breast 32.3% | HCC-2998 colon 31.6% | KM12 colon 16.1%

O=C(CBr)CN1C(=O)c2ccccc2C1=O
inactive: SR leukemia 98.9% | RPMI-8226 leukemia 112% | OVCAR-8 ovarian 103% | OVCAR-5 ovarian 97.4% | OVCAR-4 ovarian 103% | SK-OV-3 ovarian 99.7% | IGROV1 ovarian 103% | OVCAR-3 ovarian 102% | HS 578T breast 105% | NCI/ADR-RES ovarian 105% | T-47D breast 93.9% | MDA-MB-435 melanoma 103% | SW-620 colon 109% | MCF7 breast 97.7% | HCT-116 colon 102% | HCC-2998 colon 98.8% | KM12 colon 97.6%

NNC(=S)N/N=C/c1ccccn1
active: SR leukemia 5.56% | T-47D breast 9.69%
inactive: RPMI-8226 leukemia 28.9% | OVCAR-8 ovarian 20% | OVCAR-5 ovarian 40.3% | OVCAR-4 ovarian 29.2% | SK-OV-3 ovarian 24.3% | IGROV1 ovarian 40.2% | OVCAR-3 ovarian 21.7% | HS 578T breast 31.8% | NCI/ADR-RES ovarian 17.8% | BT-549 breast 55% | SW-620 colon 51.3% | MCF7 breast 15.7% | HCT-116 colon 19.8% | HCC-2998 colon 28.8% | KM12 colon 29.2%

CCCCc1oc2ccccc2c1C(=O)c1ccc(O)cc1
inactive: SR leukemia 31% | RPMI-8226 leukemia 42.5% | OVCAR-8 ovarian 82.2% | OVCAR-5 ovarian 84.3% | OVCAR-4 ovarian 68.2% | SK-OV-3 ovarian 94.4% | IGROV1 ovarian 79.6% | OVCAR-3 ovarian 94.3% | HS 578T breast 83.2% | NCI/ADR-RES ovarian 76.1% | T-47D breast 75.3% | MDA-MB-435 melanoma 52.2% | SW-620 colon 99.8% | MCF7 breast 104% | HCT-116 colon 83.2% | HCC-2998 colon 460% | KM12 colon 76.4%

CCOC(=O)c1c2c(n3ccccc13)C(=O)c1ncccc1C2=O
inactive: SR leukemia 18.6% | RPMI-8226 leukemia 29.2% | OVCAR-5 ovarian 42.2% | OVCAR-4 ovarian 16.6% | SK-OV-3 ovarian 22.2% | IGROV1 ovarian 31.8% | HS 578T breast 52.6% | T-47D breast 41.8% | BT-549 breast 31.6% | SW-620 colon 21.9% | HCC-2998 colon 38.2% | KM12 colon 24.1%
active: OVCAR-8 ovarian 5.6% | OVCAR-3 ovarian -19.8% | NCI/ADR-RES ovarian 4.98% | MCF7 breast 5.14% | HCT-116 colon 0.586%

O=C1OCC2=C1C(c1cccc(C(F)(F)F)c1)c1cc3c(cc1N2CCO)OCO3 (centres undefined)
active: OVCAR-3 ovarian -5.02%
inactive: SR leukemia 15.7% | RPMI-8226 leukemia 21% | OVCAR-8 ovarian 23.3% | OVCAR-5 ovarian 55% | OVCAR-4 ovarian 58.1% | SK-OV-3 ovarian 27.9% | IGROV1 ovarian 37.2% | HS 578T breast 31.4% | NCI/ADR-RES ovarian 25% | T-47D breast 28% | BT-549 breast 55% | SW-620 colon 23.3% | MCF7 breast 20.9% | HCT-116 colon 21.4% | HCC-2998 colon 69.9% | KM12 colon 24.9%

COc1ccc2c(c1)c(-c1nc(-c3cn(C)c4ncccc34)cs1)cn2CCO
inactive: SR leukemia 58.2% | RPMI-8226 leukemia 50.5% | OVCAR-8 ovarian 73% | OVCAR-5 ovarian 76% | OVCAR-4 ovarian 45.5% | SK-OV-3 ovarian 89.8% | IGROV1 ovarian 85.2% | OVCAR-3 ovarian 99.1% | HS 578T breast 80.9% | NCI/ADR-RES ovarian 90% | T-47D breast 10.1% | BT-549 breast 76.9% | SW-620 colon 93.6% | MCF7 breast 12% | HCT-116 colon 74.2% | HCC-2998 colon 95.1% | KM12 colon 49.5%

COc1ccc(C2=CN3CC=CCC3CC2=O)cc1 (centres undefined)
inactive: SR leukemia 90.3% | RPMI-8226 leukemia 97.9% | OVCAR-8 ovarian 91% | OVCAR-5 ovarian 106% | OVCAR-4 ovarian 109% | SK-OV-3 ovarian 106% | IGROV1 ovarian 111% | OVCAR-3 ovarian 102% | HS 578T breast 98.3% | NCI/ADR-RES ovarian 107% | T-47D breast 90.6% | BT-549 breast 90.7% | SW-620 colon 101% | MCF7 breast 105% | HCT-116 colon 93.1% | HCC-2998 colon 100% | KM12 colon 104%

Cn1cc(C(=O)c2nc(-c3c[nH]c4ccc(Br)cc34)no2)c2cc(Br)ccc21
inactive: RPMI-8226 leukemia 86.6% | OVCAR-8 ovarian 48.6% | OVCAR-5 ovarian 82.7% | SK-OV-3 ovarian 87.7% | IGROV1 ovarian 69.5% | OVCAR-3 ovarian 92.7% | HS 578T breast 80.3% | NCI/ADR-RES ovarian 56.1% | T-47D breast 71.8% | BT-549 breast 79% | MCF7 breast 38.8% | HCC-2998 colon 103% | KM12 colon 55.2%
active: SR leukemia 6.41% | OVCAR-4 ovarian -0.341% | SW-620 colon -2.17%

COC(=O)Cc1nc(C#N)c(N(C)C)o1
inactive: SR leukemia 94.9% | RPMI-8226 leukemia 102% | OVCAR-8 ovarian 101% | OVCAR-5 ovarian 94.7% | OVCAR-4 ovarian 107% | SK-OV-3 ovarian 92.7% | IGROV1 ovarian 103% | OVCAR-3 ovarian 109% | HS 578T breast 87.1% | NCI/ADR-RES ovarian 101% | T-47D breast 89.6% | MDA-MB-435 melanoma 103% | SW-620 colon 95.9% | MCF7 breast 94.9% | HCT-116 colon 97.1% | HCC-2998 colon 103% | KM12 colon 94.7%

C/C(=N\Nc1nc(C)cs1)c1cc2ccccc2o1
inactive: SR leukemia 109% | RPMI-8226 leukemia 88.5% | OVCAR-8 ovarian 93.3% | OVCAR-5 ovarian 103% | OVCAR-4 ovarian 94.2% | SK-OV-3 ovarian 105% | IGROV1 ovarian 75.8% | OVCAR-3 ovarian 94.1% | HS 578T breast 88.8% | NCI/ADR-RES ovarian 102% | T-47D breast 21.4% | BT-549 breast 99.3% | SW-620 colon 100% | MCF7 breast 74.2% | HCT-116 colon 79.3% | HCC-2998 colon 112% | KM12 colon 95.5%
